From ChEMBL document CHEMBL1961873, “Compounds: GSK PKIS; Assays: Nanosyn kinase panel” (2012)
Values joined by “and” are separate entries in the source; they are usually repeats but may differ in a detail not shown here. Equal values may be shown once.

Columns and labels:
[1] = target: Death-associated protein kinase 1 (Homo sapiens) (UniProt P53355); settings: at 1 µM;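 also: each value is a mean inhibition figure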
[2] = target: T1, Serine/threonine-protein kinase DCLK2 (Homo sapiens) (UniProt Q8N568); settings: at 0.1 µM
T1 sequence (whole entry): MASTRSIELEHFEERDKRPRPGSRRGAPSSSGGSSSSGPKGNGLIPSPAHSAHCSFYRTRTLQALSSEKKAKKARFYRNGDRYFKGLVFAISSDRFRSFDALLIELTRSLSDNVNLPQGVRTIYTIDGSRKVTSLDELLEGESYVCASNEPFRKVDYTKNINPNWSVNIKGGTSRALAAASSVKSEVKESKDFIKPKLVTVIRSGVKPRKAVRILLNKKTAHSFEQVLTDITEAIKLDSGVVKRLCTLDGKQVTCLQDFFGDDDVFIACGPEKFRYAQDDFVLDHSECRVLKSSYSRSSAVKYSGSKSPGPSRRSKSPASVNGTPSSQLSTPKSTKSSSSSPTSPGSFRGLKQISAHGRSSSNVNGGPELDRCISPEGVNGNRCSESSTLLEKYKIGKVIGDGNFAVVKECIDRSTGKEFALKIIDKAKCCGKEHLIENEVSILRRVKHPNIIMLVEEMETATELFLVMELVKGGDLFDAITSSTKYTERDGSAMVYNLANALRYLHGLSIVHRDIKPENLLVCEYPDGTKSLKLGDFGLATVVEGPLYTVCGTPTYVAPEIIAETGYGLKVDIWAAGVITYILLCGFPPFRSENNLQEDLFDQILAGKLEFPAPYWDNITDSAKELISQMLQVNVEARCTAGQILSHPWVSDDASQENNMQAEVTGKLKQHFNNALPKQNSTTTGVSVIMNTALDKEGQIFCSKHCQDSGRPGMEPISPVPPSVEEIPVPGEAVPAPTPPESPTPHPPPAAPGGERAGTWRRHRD

[3] = target: T1, Serine/threonine-protein kinase DCLK2 (Homo sapiens); settings: at 1 µM
[4] = target: MAP kinase-activated protein kinase 2 (Homo sapiens) (UniProt P49137); settings: at 0.1 µM
[5] = target: MAP kinase-activated protein kinase 2 (Homo sapiens) (UniProt P49137); settings: at 1 µM
[6] = target: MAP kinase-activated protein kinase 3 (Homo sapiens) (UniProt Q16644); settings: at 0.1 µM
[7] = target: MAP kinase-activated protein kinase 3 (Homo sapiens) (UniProt Q16644); settings: at 1 µM
[8] = target: Serine/threonine-protein kinase MARK1 (Homo sapiens) (UniProt Q9P0L2); settings: at 0.1 µM
[9] = target: Serine/threonine-protein kinase MARK1 (Homo sapiens) (UniProt Q9P0L2); settings: at 1 µM
[10] = target: MAP/microtubule affinity-regulating kinase 3 (Homo sapiens) (UniProt P27448); settings: at 0.1 µM;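 also: mean percent inhibition of MARK3 kinase activity, measured within the GSK PKIS screening panel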
MAP/microtubule affinity-regulating kinase 3 (Homo sapiens), sequence (P27448 whole entry, looked up): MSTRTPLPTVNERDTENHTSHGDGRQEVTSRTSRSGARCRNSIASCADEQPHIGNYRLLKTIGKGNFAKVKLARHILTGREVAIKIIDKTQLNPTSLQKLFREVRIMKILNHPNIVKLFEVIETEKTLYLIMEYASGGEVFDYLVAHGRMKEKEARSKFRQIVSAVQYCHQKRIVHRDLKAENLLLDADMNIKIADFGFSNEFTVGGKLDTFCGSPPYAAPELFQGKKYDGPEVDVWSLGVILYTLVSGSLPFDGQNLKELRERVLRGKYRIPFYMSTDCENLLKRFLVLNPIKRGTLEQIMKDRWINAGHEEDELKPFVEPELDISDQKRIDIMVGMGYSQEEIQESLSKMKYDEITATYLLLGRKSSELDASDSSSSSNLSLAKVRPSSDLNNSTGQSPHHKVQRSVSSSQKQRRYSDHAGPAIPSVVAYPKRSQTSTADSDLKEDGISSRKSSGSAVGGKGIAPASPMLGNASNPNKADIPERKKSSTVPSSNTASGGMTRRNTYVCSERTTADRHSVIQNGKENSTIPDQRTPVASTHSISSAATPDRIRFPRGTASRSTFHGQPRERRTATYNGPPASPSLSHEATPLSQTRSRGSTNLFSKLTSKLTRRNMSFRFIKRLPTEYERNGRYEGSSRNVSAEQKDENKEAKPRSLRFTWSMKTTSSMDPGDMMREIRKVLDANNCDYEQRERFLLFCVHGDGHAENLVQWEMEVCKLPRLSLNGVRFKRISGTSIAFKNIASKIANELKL

Serine/threonine-protein kinase MARK1 (Homo sapiens), sequence (Q9P0L2 whole entry, looked up): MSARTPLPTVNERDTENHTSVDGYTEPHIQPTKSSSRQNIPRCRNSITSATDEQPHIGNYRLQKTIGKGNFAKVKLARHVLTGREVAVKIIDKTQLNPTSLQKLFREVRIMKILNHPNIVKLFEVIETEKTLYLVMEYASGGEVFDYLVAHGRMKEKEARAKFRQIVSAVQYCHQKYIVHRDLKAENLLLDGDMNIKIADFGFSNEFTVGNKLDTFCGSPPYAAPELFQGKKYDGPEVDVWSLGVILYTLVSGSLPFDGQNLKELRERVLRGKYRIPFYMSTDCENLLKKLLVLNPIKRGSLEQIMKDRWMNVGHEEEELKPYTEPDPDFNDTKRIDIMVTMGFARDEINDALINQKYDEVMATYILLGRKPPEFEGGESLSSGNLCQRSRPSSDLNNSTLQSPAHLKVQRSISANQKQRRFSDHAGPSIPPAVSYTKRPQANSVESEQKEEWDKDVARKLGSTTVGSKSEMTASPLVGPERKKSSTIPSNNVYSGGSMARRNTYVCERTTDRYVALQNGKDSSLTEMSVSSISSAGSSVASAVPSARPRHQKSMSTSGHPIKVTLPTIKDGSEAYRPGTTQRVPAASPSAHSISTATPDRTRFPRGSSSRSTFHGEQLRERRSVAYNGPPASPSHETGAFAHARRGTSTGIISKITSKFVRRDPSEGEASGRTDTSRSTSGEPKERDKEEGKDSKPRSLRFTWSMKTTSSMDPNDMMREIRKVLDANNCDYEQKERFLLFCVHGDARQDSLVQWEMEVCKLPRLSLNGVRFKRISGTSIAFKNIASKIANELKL
MAP kinase-activated protein kinase 2 (Homo sapiens), sequence (P49137 whole entry, looked up): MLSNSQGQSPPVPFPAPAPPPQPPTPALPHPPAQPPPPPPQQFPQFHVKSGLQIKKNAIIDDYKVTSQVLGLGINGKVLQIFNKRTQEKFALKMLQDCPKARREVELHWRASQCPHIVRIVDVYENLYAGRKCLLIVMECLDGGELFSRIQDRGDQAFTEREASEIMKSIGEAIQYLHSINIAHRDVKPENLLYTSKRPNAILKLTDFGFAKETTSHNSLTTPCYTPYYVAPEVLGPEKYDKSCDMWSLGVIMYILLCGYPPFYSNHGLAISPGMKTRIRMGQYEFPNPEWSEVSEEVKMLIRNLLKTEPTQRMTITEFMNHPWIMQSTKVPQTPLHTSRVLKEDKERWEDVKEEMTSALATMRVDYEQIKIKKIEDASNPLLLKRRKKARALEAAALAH
Death-associated protein kinase 1 (Homo sapiens), sequence (P53355 whole entry, looked up): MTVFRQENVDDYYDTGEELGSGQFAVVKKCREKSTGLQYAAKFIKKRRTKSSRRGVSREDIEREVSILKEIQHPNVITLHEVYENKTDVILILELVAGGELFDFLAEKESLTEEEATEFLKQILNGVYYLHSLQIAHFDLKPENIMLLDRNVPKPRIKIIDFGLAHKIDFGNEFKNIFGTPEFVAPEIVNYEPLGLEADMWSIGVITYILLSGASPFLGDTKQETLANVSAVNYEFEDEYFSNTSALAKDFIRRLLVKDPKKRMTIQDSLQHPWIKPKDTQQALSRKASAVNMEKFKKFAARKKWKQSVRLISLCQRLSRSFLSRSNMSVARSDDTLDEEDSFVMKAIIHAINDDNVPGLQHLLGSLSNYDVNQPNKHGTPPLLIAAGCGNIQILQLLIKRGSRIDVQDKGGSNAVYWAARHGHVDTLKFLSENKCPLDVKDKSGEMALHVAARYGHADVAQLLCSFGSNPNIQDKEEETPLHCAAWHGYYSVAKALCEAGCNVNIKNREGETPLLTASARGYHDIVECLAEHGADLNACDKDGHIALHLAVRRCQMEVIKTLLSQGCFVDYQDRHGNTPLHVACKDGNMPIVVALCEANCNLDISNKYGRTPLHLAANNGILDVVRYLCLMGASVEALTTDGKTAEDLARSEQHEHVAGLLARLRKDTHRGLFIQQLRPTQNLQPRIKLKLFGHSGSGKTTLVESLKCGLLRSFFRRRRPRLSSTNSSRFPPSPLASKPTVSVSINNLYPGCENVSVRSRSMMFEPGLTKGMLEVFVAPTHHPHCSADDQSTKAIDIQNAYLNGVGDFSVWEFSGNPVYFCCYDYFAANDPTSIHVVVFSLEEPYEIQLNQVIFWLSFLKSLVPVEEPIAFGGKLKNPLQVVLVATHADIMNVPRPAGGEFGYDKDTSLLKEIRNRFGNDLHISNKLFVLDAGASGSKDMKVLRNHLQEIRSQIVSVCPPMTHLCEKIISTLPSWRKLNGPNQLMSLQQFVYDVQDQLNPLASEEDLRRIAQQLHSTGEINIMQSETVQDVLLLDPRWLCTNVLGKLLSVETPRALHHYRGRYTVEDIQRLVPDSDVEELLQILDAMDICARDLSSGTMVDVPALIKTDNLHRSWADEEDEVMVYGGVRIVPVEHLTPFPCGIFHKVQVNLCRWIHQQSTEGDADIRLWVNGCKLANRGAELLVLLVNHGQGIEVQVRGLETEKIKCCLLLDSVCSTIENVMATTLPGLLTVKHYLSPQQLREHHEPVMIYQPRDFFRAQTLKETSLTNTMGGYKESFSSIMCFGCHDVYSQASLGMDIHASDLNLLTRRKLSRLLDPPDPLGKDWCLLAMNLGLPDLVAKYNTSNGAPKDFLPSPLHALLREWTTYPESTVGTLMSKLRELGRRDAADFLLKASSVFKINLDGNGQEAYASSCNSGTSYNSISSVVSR
MAP kinase-activated protein kinase 3 (Homo sapiens), sequence (Q16644 whole entry, looked up): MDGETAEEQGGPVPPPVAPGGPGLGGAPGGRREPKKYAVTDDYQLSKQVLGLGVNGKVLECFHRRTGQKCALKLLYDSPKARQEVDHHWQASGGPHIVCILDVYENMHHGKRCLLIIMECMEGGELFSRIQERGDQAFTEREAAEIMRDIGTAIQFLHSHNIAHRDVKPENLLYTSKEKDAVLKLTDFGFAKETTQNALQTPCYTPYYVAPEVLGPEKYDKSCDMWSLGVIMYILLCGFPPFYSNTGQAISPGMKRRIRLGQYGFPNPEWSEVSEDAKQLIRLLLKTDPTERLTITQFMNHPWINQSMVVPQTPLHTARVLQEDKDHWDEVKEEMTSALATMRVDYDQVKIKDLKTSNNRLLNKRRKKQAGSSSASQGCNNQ

SMILES	inhibition [1]	inhibition [2]	inhibition [3]	inhibition [4]	inhibition [5]	inhibition [6]	inhibition [7]	inhibition [8]	inhibition [9]	inhibition [10]
COc1cccc(Nc2nccc(-c3cnn4ncccc34)n2)c1	0.16%	-2.05%	2.73%	1.39%	-0.06%	2.8%	2.89%	4.15%	27.7%	4.03%
COc1c(C(N)=O)cc(-c2ccc(Cl)cc2)cc1-c1ccc(S(N)(=O)=O)cc1	0.56%	-5.08%	2.52%	2.42%	3.46%	5.57%	8.63%	0.41%	1.61%	-0.24%
CCN1CCC(C(=O)Nc2n[nH]c3nnc(-c4cccc(F)c4F)cc23)CC1	-1.64%	-0.76%	-0.98%	-0.95%	-0.88%	-0.17%	-1.03%	0.92%	2.69%	-0.37%
Cc1ccc(-c2cc3c(NC(=O)C4CC4)ncnc3o2)cc1	4.66%	1.46%	0.28%	1.78%	1.3%	2.67%	2.29%	5.62%	5.21%	3.78%
Nc1ncnc2occ(-c3ccc(NC(=O)Nc4cc(C(F)(F)F)ccc4F)cc3)c12	4.75% and 1.06%	3.65% and -1.65%	-4.63%	1.16% and -1.74%	1.1% and -1.65%	3.46% and -1.38%	13.9% and 7.55%	1.91% and -0.63%	3.01% and -0.26%	1.57% and -1.4%
Cc1cc(O)cc(C)c1/C=C/c1cncc(C(N)=O)c1	1.91%	1.42%	3.35%	1.06%	0.98%	1.57%	1.76%	2.85%	3.03%	3.52%
COc1ccc(Nc2ncc(-c3ccccc3)o2)cc1OC	1.47%	0.15%	5.3%	-0.12%	-0.35%	0.05%	0.81%	2.68%	20.4%	4.59%
O=C(O[C@H]1CN[C@H](C#Cc2cc3ncnc(Nc4ccc5c(cnn5Cc5ccccc5)c4)c3s2)C1)N1CCOCC1	-1.55%	-2.27%	-1.86%	-0.79%	-0.97%	0%	-0.37%	0.33%	3.97%	-1.73%
CCCNc1cccc(-n2ncc3c(N/N=C/c4ccncc4)ncnc32)c1	-8.41%	6.83%	2.98%	-2.72%	-2.37%	-5.26%	-4.82%	2.01%	10.3%	3.4%
OCCCNc1nccc(-c2c(-c3ccc(F)cc3)nn3cc(C(F)(F)F)ccc23)n1	1.04%	0.89%	2.29%	0.94%	0.71%	30.2%	36.3%	0.69%	3.09%	0.94%
CS(=O)(=O)Nc1ccc(-c2cc(-c3ccccc3)cc(C(N)=O)c2N)cc1	1.38%	-0.48%	1.02%	1.59%	1.42%	0.37%	2.22%	0.39%	1.47%	-0.54%
c1ccc(-c2n[nH]cc2-c2ccnc(-c3ccc(OCCn4ccnc4)cc3)c2)nc1	-8.69%	6.53%	-6.73%	-2.58%	-2.83%	-3.24%	4.97%	1.59%	3.61%	-0.18%
Cc1nnc(-c2cccc(-c3ccc(C(=O)NCC4CC4)cc3)c2)o1	6.03%	1.25%	4.29%	2.92%	2.7%	5.72%	6.73%	4.06%	6.5%	4.12%
CNC(=O)c1ncccc1Nc1nc(Nc2cc3c(cc2OC)CCCN3C(=O)CN(C)C)nc2[nH]ccc12	7.57%	1.66%	3.04%	2.23%	1.51%	3.6%	2.72%	4.87%	6.32%	5.9%
COc1ccc(-c2nn3ncccc3c2-c2ccnc(Nc3ccc(F)c(F)c3)n2)cc1	6.8%	1.7%	0.5%	2.31%	2.82%	16.8%	32.5%	4.53%	8.38%	4.11%
CCOc1ccc2c(-c3ccnc(Nc4cc(OC)cc(C(F)(F)F)c4)n3)cnn2n1	1.23%	-0.5%	4.41%	0.58%	-0.09%	0.28%	-1.31%	-0.04%	2.77%	-1.2%

SMILES	inhibition [1]	inhibition [2]	inhibition [3]	inhibition [4]	inhibition [5]	inhibition [6]	inhibition [7]	inhibition [8]	inhibition [9]	inhibition [10]
O=C(O[C@H]1CN[C@H](C#Cc2cc3ncnc(Nc4ccc(OCc5cccc(F)c5)c(Cl)c4)c3s2)C1)N1CCOCC1	-0.32%	0.93%	0.57%	-0.11%	0.31%	-0.64%	-0.5%	6.71%	5.07%	1.14%
FC(F)(F)CNc1nccc(-c2cnn3ncccc23)n1	2.17%	-0.54%	3.19%	1%	-0.08%	3.47%	3.54%	1.58%	4.46%	0.46%
CS(=O)(=O)CCNCc1ccc(-c2ccc3ncnc(Nc4ccc(OCc5ccccc5)cc4)c3c2)o1	1.36%	1.31%	1.03%	1.2%	0.72%	3.13%	2.48%	3.03%	2.05%	0.62%
c1cnn2ncc(-c3ccnc(NCCCN4CCOCC4)n3)c2c1	-0.07%	1.46%	1.43%	1.81%	2.19%	4.59%	4.86%	1.78%	5.05%	2.58%
COC(=O)Nc1nc2cc(Oc3ccc(NC(=O)Nc4ccccc4)cc3)ccc2[nH]1	3.19%	-1.72%	5.13%	1.49%	1.44%	1.74%	2.32%	2.28%	4.31%	1.57%
O=C(O[C@H]1CN[C@H](C#Cc2cc3ncnc(Nc4ccc5c(ccn5Cc5cc(F)ccc5F)c4)c3s2)C1)N1CCOCC1	-3.4%	1.07%	-1.18%	-0.3%	-1.2%	-1.09%	-1.03%	4.09%	3.3%	1.37%
N#Cc1cccc(Nc2ncc(-c3ccccc3)o2)c1	2.82%	-0.77%	0.28%	0.9%	1.11%	-0.02%	2.79%	1.98%	5.43%	-0.93%
CS(=O)(=O)CCNCc1ccoc1-c1ccc2ncnc(Nc3ccc(OCc4ccccc4)cc3)c2c1	-0.75%	-1.49%	-0.03%	-0.61%	-0.91%	0.57%	0.18%	-0.89%	1.23%	-2.66%
COc1cccc(-n2ncc3c(N/N=C/c4ccc(C(=O)NCCN(C)C)cc4)ncnc32)c1	4.78%	1.42%	0.78%	0.79%	1.08%	1.89%	4.06%	4.25%	16.7%	4.78%
COc1ccccc1-c1cc(/C=C2\C(=O)Nc3ncc(Br)cc32)cc(Br)c1O	4.6%	0.85%	1.21%	1.81%	1.69%	5.31%	6.33%	3.43%	7.22%	3.34%
CCS(=O)(=O)c1ccc(OC)c(Nc2ncc(-c3cccc(C(C)=O)c3)o2)c1	3.26%	-0.25%	-0.78%	2.19%	1.71%	3%	3.61%	1.61%	3.04%	0.57%
Nc1nonc1-c1nc2cnccc2n1C1CC1	4% and -1.82%	1.88% and -0.85%	3.6% and -3.51%	1.36% and 1.4%	1.45% and 0.82%	5.15% and 2.54%	6.05% and 1.43%	6.69% and 4.73%	23.2% and 20.6%	7.63% and 5.91%
N#Cc1ccc2c(-c3ccnc(NC4CC4)n3)c(-c3ccc(F)cc3)nn2c1	0.06%	-0.01%	1.17%	0.5%	-0.23%	32.7%	35.1%	0.42%	1.08%	2.94%
Fc1cccc(COc2ccc(Nc3ncncc3C#Cc3ccccc3)cc2Cl)c1	5.6%	1.92%	-0.09%	2.63%	2.47%	4.72%	6.08%	4.09%	5.61%	4.58%
CN1CCC(n2cnc(-c3ccc(F)cc3)c2-c2ccnc(NCCO)n2)CC1	5.18%	1.63%	0.48%	2.06%	2.43%	27.6%	37.2%	3.31%	7.7%	4.03%
